High-throughput results deposited in PubChem BioAssay by National Center for Advancing Translational Sciences (NCATS).
This excerpt belongs to a sample that is enriched for hits.
ALOX12 inh = Primary qHTS assay for inhibitors of human arachidonate 12S-lipoxygenase (ALOX12): Round 2; Polyunsaturated fatty acid lipoxygenase ALOX12 (Homo sapiens), P18054; purified 12hLO, xylenol orange hydroperoxide absorbance; Potency, µM (top dose mostly 108 µM), inactives show at the top dose activity change, negative = inhibition, hits mostly inhibitors; hit rate 1.1% among 580,000; AID 1671190, 2021; also: potency is read from the fitted curve at half-maximal effect
Target sequence (P18054 whole entry, looked up): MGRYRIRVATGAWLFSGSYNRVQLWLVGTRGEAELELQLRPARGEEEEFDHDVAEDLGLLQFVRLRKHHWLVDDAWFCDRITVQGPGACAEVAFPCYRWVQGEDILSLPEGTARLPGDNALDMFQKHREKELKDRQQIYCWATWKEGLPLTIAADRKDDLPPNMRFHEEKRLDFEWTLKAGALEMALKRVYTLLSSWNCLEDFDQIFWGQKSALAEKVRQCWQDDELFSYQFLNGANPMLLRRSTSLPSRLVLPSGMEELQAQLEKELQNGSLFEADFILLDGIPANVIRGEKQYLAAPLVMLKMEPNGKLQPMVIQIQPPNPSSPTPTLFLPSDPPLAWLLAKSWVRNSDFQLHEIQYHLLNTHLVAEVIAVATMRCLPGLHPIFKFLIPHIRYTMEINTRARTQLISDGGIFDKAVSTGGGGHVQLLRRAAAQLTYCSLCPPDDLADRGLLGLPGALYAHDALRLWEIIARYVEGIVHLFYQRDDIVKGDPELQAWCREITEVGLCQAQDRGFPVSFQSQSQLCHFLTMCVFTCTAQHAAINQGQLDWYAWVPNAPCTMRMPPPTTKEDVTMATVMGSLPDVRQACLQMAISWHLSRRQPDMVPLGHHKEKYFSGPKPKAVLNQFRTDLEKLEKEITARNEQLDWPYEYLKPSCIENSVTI
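Purified human 12hLO (150 nM final) in 25 mM Hepes, 0.01% Triton X-100, pH 7.0 was preincubated 15 min at room temperature with compound. Then 40 uM arachidonic acid was added, 30 min. Hydroperoxide was read by Fe-XO absorbance ratio 573/405 nm.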
HT1080NT lethal = qHTS for induction of synthetic lethality in tumor cells producing 2HG: qHTS for the HT-1080-NT fibrosarcoma cell line | HT-1080-NT fibrosarcoma viability, CellTiter-Glo ATP luminescence, 48 h | Potency, µM (doses to about 46.1 µM), for the others: top-dose activity, negative = less viability, most hits filed as cytotoxic | hit rate 1.6% among 360,000 | AID 686970, 2013;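 also: NT is the 2HG producing partner of a matched IDH1 knockdown line; potency is read from the fitted curve at half-maximal effect; 0% = DMSO-treated cells and -100% = media-only wells without cells; nearly all actives have a fitted effect of over 55% in size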
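Viability of the 2HG-overproducing fibrosarcoma line after 48 hours of compound exposure at 37 degrees C was determined by luminescence with CellTiter-Glo, and concentration-effect curves were then fitted and categorized.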
TDP1 cell noCPT = qHTS for Inhibitors of human tyrosyl-DNA phosphodiesterase 1 (TDP1): qHTS in cells in absence of CPT; DT40 Tdp1-/- hTDP1 cells, no CPT, ATP luminescence, 48 h; Potency, µM (top dose mostly 46.2 µM), for the others: at the top dose activity change, negative = growth inhibition, actives largely listed as inhibitors; hit rate 15% among 420,000; also: potency is read from the fitted curve at half-maximal effect; nearly all actives have a fitted effect of over 55% in size
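Compound effects on proliferation are scored in DT40 Tdp1-/-;hTDP1 cells in the absence of CPT. ATP levels (CellTiter-Glo luminescence) are recorded after a ≥48 hr, 37 °C incubation.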
DT40 TDP1 CPT = qHTS for Inhibitors of human tyrosyl-DNA phosphodiesterase 1 (TDP1): qHTS in cells in presence of CPT; chicken DT40 Tdp1-/-;hTDP1 cells + 20 nM CPT, ATP luminescence, 48 h; Potency, µM (titrated, usually from 46.2 µM), for the others: top-dose activity change, negative = growth inhibition, most hits filed as inhibitors; hit rate 12% among 420,000; also: potency is read from the fitted curve at half-maximal effect; nearly all actives have a fitted effect of over 55% in size
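Cell growth measured by CellTiter-Glo luminescence after a minimum 48 h, 37 C compound exposure with 20 nM CPT in Tdp1-knockout DT40 cells stably expressing hTDP1, seeded 400/well; qHTS titration format.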
HT1080 IDH1KD tx = qHTS for induction of synthetic lethality in tumor cells producing 2HG: qHTS for the HT-1080-IDH1KD cell line; HT-1080 IDH1 knockdown viability, ATP luminescence, 48 h; Potency, µM (series often up to 46.1 µM), inactives show at the top dose activity, negative = toxicity, actives largely listed as cytotoxic; hit rate 2% among 360,000;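 also: potency is read from the fitted curve at half-maximal effect; 0% = DMSO wells and -100% = cell-free medium wells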
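After a 2 h attachment period, IDH1KD HT-1080 cells took pin-transferred compound for 48 h at 37 °C; ATP-based luminescence after 10 min room-temperature reagent incubation reported viability.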
IL-1B inflam inh = qHTS for Inhibitors of Inflammasome Signaling: IL-1-beta AlphaLISA Primary Screen; activity change, % at 57.5 µM; THP-1 LPS/ATP IL-1B secretion, AlphaLISA, 16 h; stronger effect = lower value; hit rate 4.7% among 360,000; AID 743279, 2014; in the data active = activity change below about -50%; inconclusive = mostly about -30% to -49%
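THP-1 cells pretreated 1 hr with compounds (up to 57.5 uM final), then stimulated with LPS (250 ng/mL final) plus ATP (1.25 mM final); secreted IL-1B measured by AlphaLISA after 16 hr, decreased signal indicating inhibition.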
The depositor's hits bear a star; i = inactive; ? = inconclusive; . = no result shown; [ ] = dose if it differs, or a comment. Unless noted, calls follow the shape of the dose curve; as a rule, active = well fitted curve in the direction sought with a large enough effect; inconclusive = small, poorly fitted or top-dose-only effect, or another doubt; inactive = no such curve, though single readings can be large; an effect the other way counts as inactive or inconclusive. Unless noted, % is scaled to controls: 0 for no effect and ±100 for the full control effect.

SMILES | ALOX12 inh | HT1080NT lethal | TDP1 cell noCPT | DT40 TDP1 CPT | HT1080 IDH1KD tx | IL-1B inflam inh
COc1ccc(/C=C/C(=O)Nc2ccc(S(=O)(=O)N3CCOCC3)cc2)c(OC)c1 | 15.8% | -12.3% | 18.4µM* | ? | -1.2% | -12.9
CCOc1cc(-c2nnc(SCC(=O)NCc3ccccc3)nc2-c2ccc(OC)c(OCC)c2)ccc1OC | -28.0% | . | 3.26µM* | 5.8µM* | . | .
CCN1c2cc(C(=O)Nc3ccc(C)c(C)c3)ccc2C(=O)N2CCCCC21 (stereo unspecified) | 34.3% | . | . | . | . | .
O=C(c1ccco1)N1CCN(c2nc3ccsc3c(=O)s2)CC1 | 292.6% | 0.0% | ? | ? | 5.5% | -7.9
COc1cc(OC)cc(C(=O)Nc2nc3ccccc3[nH]2)c1 | 0.0% | -15.7% | 29.1µM* | 20.6µM* | -12.9% | -2.6
Cc1cc(S(=O)(=O)n2ccnc2C(C)C)cc([N+](=O)[O-])c1C | 0.8% | . | -2.8% | 1.7% | . | .
CN(Cc1ccc(F)cc1)Cc1nc(-c2ccccc2)no1 | -2.5% | -1.4% | -6.2% | 14.7% | 1.0% | 0.1
O=C(Cn1c(SCc2ccc(F)cc2)nc2cccnc21)Nc1ccccc1F | -19.6% | . | 25.9µM* | ? | . | .
Cc1ccc(-c2cc3ccccn3c2C=O)cc1C | 15.8µM* | . | . | . | . | .
Cc1nc(N2CCN(c3ccccn3)CC2)c2c(C)c(C(=O)Nc3c(C)cc(Br)cc3C)sc2n1 | 4.4% | -7.9% | ? | ? | 1.4% | ?
COc1cc2ccccc2cc1C(=O)NCC(c1cccs1)N(C)C (stereo unspecified) | 465.2% | -22.5% | 16.4µM* | ? | ? | -75.5*
COc1ccccc1CN1CCN(Cc2nc(-c3ccccc3)no2)CC1 | -1.1% | -0.6% | -0.1% | -10.5% | -0.5% | 33.7
CCN(C(=O)c1cc(OC)c(OC)c(OC)c1)C1CCCCC1 | 10.8% | 1.7% | 23.1µM* | ? | -1.0% | 35.2
O=C(c1ccc(N2CC3CC(C2)[C@H]2CCCC(=O)N2C3)nc1)N1CCc2ccccc2C1 (stereo partly specified) | 16.2% | . | . | . | . | .
CCC(=O)N1CCN(c2ccc(Cl)cc2NC(=O)c2ccc([N+](=O)[O-])o2)CC1 | -8.7% | ? | ? | 18.4µM* | ? | 2.8
COc1ccc(-c2cc(=O)oc3cc(OCC(=O)Nc4ccccn4)ccc23)cc1 | 0.9% | -0.9% | ? | 16.4µM* | 4.8% | -4.0
COc1cc(CCc2cc(NC(=O)c3ccc(N4C[C@@H](C)N[C@@H](C)C4)cc3)n[nH]2)cc(OC)c1 | -11.9%[57.4 µM] | . | . | . | . | .
O=C(/C=C/c1cccs1)Nc1ccncc1 | 14.1% | 17.0% | ? | -7.9% | -1.5% | ?
CCn1cc(C(=O)NCCc2ccccc2)c(=O)c2cc(S(=O)(=O)N3CCCC3)ccc21 | -13.8% | 10.8% | 18.4µM* | ? | -17.7% | -16.5
CCN(CC)c1ncnc2c1ncn2[C@H]1CN(Cc2cccnc2)C[C@@H](CO)O1 | 6.2% | ? | -8.1% | -22.0% | 2.2% | -56.9*
COc1ccc(/C=c2/sc3nc(-c4ccccc4)c(-c4ccccc4)n3c2=O)cc1 | 6.5% | 15.6% | ? | ? | 13.2% | -1.7
COc1ccc(CNC(=O)c2c(C)noc2-c2ccccc2C)cc1 | -3.7% | . | . | . | . | .
COc1ccc(CCN2C(=O)N(c3cccc(C)c3)C(=O)C2CC(=O)Nc2ccccc2)cc1OC (stereo unspecified) | ? | . | ? | 23.1µM* | . | .
CC(C)NC(=S)NNC(=O)C(C)C | 0.4% | . | . | . | . | .
